Test results as given in the supplement of paper PMC8728848.
Many of the other results were omitted from the sample, so the strongest signals are more common in it than they were.

Tests used:
Test in all cases: glycan array binding signal (z-score within array); higher = stronger binding
Conditions in all cases: glycan notation: IUPAC condensed, linker removed
[1] = target: Fuc(a1-2)Gal(b1-3)[Fuc(a1-4)]GlcNAc
Procedure, shortened: (§1)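 The binding signal is a Z-score computed within each array. Data were drawn from 3228 arrays in the Consortium for Functional Glycomics database, restricted to those with a known protein sequence. Scores were averaged over arrays of the same protein sequence at different concentrations or buffers, and over linkers, and negative values can be taken as non-binding.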

[2] = target: Fuc(a1-2)Gal6S(b1-3)GlcNAc6S
Procedure, shortened: as §1

[3] = target: Fuc(a1-2)[Gal(a1-3)]Gal(b1-3)GlcNAc
Procedure, shortened: as §1

[4] = target: Fuc(a1-2)[Gal(a1-3)]Gal(b1-3)GlcNAc(b1-2)Man(a1-3)[Fuc(a1-2)[Gal(a1-3)]Gal(b1-3)GlcNAc(b1-2)Man(a1-6)]Man(b1-4)GlcNAc(b1-4)GlcNAc
Procedure, shortened: as §1

[5] = target: Fuc(a1-3)[Gal(b1-4)]Glc6S
Procedure, shortened: as §1

[6] = target: Fuc(a1-3)[Gal(b1-4)]GlcNAc(b1-3)Gal(b1-4)[Fuc(a1-3)]GlcNAc
Procedure, shortened: as §1

[7] = target: Fuc(a1-3)[Gal(b1-4)]GlcNAc6S
Procedure, shortened: as §1

[8] = target: Gal(a1-3)Fuc(a1-2)Gal(b1-4)GlcNAc(b1-3)[Gal(a1-3)Fuc(a1-2)Gal(b1-4)GlcNAc(b1-6)]GalNAc
Procedure, shortened: as §1

Gal(a1-3)Gal(b1-3)GlcNAc = target: Gal(a1-3)Gal(b1-3)GlcNAc
Procedure, shortened: as §1

Gal(b1-3)GalNAc = target: Gal(b1-3)GalNAc
Procedure, shortened: as §1

[9] = target: Gal(b1-3)GalNAc(a1-3)[Fuc(a1-2)]Gal(b1-4)Glc
Procedure, shortened: as §1

Gal(b1-3)GlcNAc(b1-2)Man = target: Gal(b1-3)GlcNAc(b1-2)Man
Procedure, shortened: as §1

[10] = target: Gal(b1-3)[Fuc(a1-4)]GlcNAc(b1-2)Man(a1-3)[Gal(b1-3)[Fuc(a1-4)]GlcNAc(b1-2)Man(a1-6)]Man(b1-4)GlcNAc(b1-4)[Fuc(a1-6)]GlcNAc
Procedure, shortened: as §1

[11] = target: Gal(b1-3)[Neu5Ac(a2-6)]GalNAc
Procedure, shortened: as §1

Gal(b1-4)Glc6S = target: Gal(b1-4)Glc6S
Procedure, shortened: as §1

[12] = target: Gal(b1-4)GlcNAc(b1-3)Gal(b1-4)GlcNAc(b1-2)[Gal(b1-4)GlcNAc(b1-3)Gal(b1-4)GlcNAc(b1-6)]Man(a1-6)[Gal(b1-4)GlcNAc(b1-3)Gal(b1-4)GlcNAc(b1-2)Man(a1-3)]Man(b1-4)GlcNAc(b1-4)GlcNAc
Procedure, shortened: as §1

[13] = target: Gal(b1-4)GlcNAc(b1-3)Gal(b1-4)GlcNAc(b1-3)Gal(b1-4)GlcNAc(b1-3)Gal(b1-4)GlcNAc(b1-2)Man(a1-3)[Gal(b1-4)GlcNAc(b1-3)Gal(b1-4)GlcNAc(b1-3)Gal(b1-4)GlcNAc(b1-3)Gal(b1-4)GlcNAc(b1-2)Man(a1-6)]Man(b1-4)GlcNAc(b1-4)[Fuc(a1-6)]GlcNAc
Procedure, shortened: as §1

[14] = target: Gal(b1-4)GlcNAc(b1-3)Gal(b1-4)GlcNAc(b1-3)GalNAc
Procedure, shortened: as §1

[15] = target: Gal(b1-4)GlcNAc(b1-6)Gal(b1-4)GlcNAc
Procedure, shortened: as §1

[16] = target: Gal3S(b1-3)[Fuc(a1-4)]GlcNAc
Procedure, shortened: as §1

Gal3S6S(b1-4)GlcNAc6S = target: Gal3S6S(b1-4)GlcNAc6S
Procedure, shortened: as §1

Gal6P(b1-4)GlcNAc = target: Gal6P(b1-4)GlcNAc
Procedure, shortened: as §1

Gal6S(b1-4)Glc6S = target: Gal6S(b1-4)Glc6S
Procedure, shortened: as §1

GalNAc(b1-4)GlcNAc6S = target: GalNAc(b1-4)GlcNAc6S
Procedure, shortened: as §1

[17] = target: Glc(a1-4)Glc(a1-4)Glc(a1-4)Glc
Procedure, shortened: as §1

[18] = target: GlcNAc(b1-2)Gal(b1-3)GalNAc
Procedure, shortened: as §1

[19] = target: GlcNAc(b1-2)Man(a1-3)[GlcNAc(b1-2)Man(a1-6)]Man(b1-4)GlcNAc(b1-4)[Fuc(a1-6)]GlcNAc
Procedure, shortened: as §1

[20] = target: GlcNAc(b1-2)[GlcNAc(b1-6)]Man(a1-6)[GlcNAc(b1-2)Man(a1-3)]Man(b1-4)GlcNAc(b1-4)GlcNAc
Procedure, shortened: as §1

[21] = target: GlcNAc(b1-3)Gal(b1-4)GlcNAc(b1-3)Gal(b1-4)GlcNAc(b1-3)GalNAc
Procedure, shortened: as §1

[22] = target: GlcNAc(b1-3)[GlcNAc(b1-4)][GlcNAc(b1-6)]GlcNAc
Procedure, shortened: as §1

[23] = target: Man(a1-3)[Man(a1-6)]Man(a1-6)[Man(a1-2)Man(a1-3)]Man(b1-4)GlcNAc(b1-4)GlcNAc
Procedure, shortened: as §1

[24] = target: Man(a1-3)[Man(a1-6)]Man(a1-6)[Man(a1-3)]Man
Procedure, shortened: as §1

Man(a1-6)Man = target: Man(a1-6)Man
Procedure, shortened: as §1

[25] = target: Neu5Ac(a2-3)Gal(b1-3)GlcNAc(b1-2)Man(a1-3)[GlcNAc(b1-4)][Neu5Ac(a2-3)Gal(b1-3)GlcNAc(b1-2)Man(a1-6)]Man(b1-4)GlcNAc(b1-4)GlcNAc
Procedure, shortened: as §1

[26] = target: Neu5Ac(a2-3)Gal(b1-3)GlcNAc(b1-4)Gal(b1-4)Glc
Procedure, shortened: as §1

Neu5Ac(a2-3)Gal(b1-4)Glc = target: Neu5Ac(a2-3)Gal(b1-4)Glc
Procedure, shortened: as §1

[27] = target: Neu5Ac(a2-3)Gal(b1-4)GlcNAc(b1-2)Man
Procedure, shortened: as §1

[28] = target: Neu5Ac(a2-3)Gal(b1-4)GlcNAc(b1-2)[Neu5Ac(a2-3)Gal(b1-4)GlcNAc(b1-4)]Man(a1-3)[GlcNAc(b1-4)][Neu5Ac(a2-3)Gal(b1-4)GlcNAc(b1-4)Man(a1-6)]Man(b1-4)GlcNAc(b1-4)GlcNAc
Procedure, shortened: as §1

[29] = target: Neu5Ac(a2-3)Gal(b1-4)GlcNAc(b1-3)Gal(b1-4)GlcNAc(b1-2)Man(a1-3)[Neu5Ac(a2-3)Gal(b1-4)GlcNAc(b1-3)Gal(b1-4)GlcNAc(b1-2)Man(a1-6)]Man(b1-4)GlcNAc(b1-4)GlcNAc
Procedure, shortened: as §1

[30] = target: Neu5Ac(a2-3)[GalNAc(b1-4)]Gal(b1-4)GlcNAc
Procedure, shortened: as §1

[31] = target: Neu5Ac(a2-6)Gal(b1-4)GlcNAc(b1-2)Man(a1-3)[Gal(b1-4)GlcNAc(b1-2)Man(a1-6)]Man(b1-4)GlcNAc(b1-4)GlcNAc
Procedure, shortened: as §1

[32] = target: Neu5Ac(a2-6)Gal(b1-4)GlcNAc(b1-2)Man(a1-6)[Man(a1-3)]Man(b1-4)GlcNAc(b1-4)GlcNAc
Procedure, shortened: as §1

[33] = target: Neu5Ac(a2-6)Gal(b1-4)GlcNAc(b1-2)[Neu5Ac(a2-6)Gal(b1-4)GlcNAc(b1-4)]Man(a1-3)[GlcNAc(b1-4)][Neu5Ac(a2-6)Gal(b1-4)GlcNAc(b1-4)Man(a1-6)]Man(b1-4)GlcNAc(b1-4)GlcNAc
Procedure, shortened: as §1

[34] = target: Neu5Ac(a2-6)Gal(b1-4)GlcNAc(b1-3)Gal(b1-4)GlcNAc
Procedure, shortened: as §1

[35] = target: Neu5Ac(a2-6)Gal(b1-4)GlcNAc(b1-3)Gal(b1-4)GlcNAc(b1-3)Gal(b1-4)GlcNAc(b1-2)Man(a1-3)[Neu5Ac(a2-6)Gal(b1-4)GlcNAc(b1-3)Gal(b1-4)GlcNAc(b1-3)Gal(b1-4)GlcNAc(b1-2)Man(a1-6)]GalNAc
Procedure, shortened: as §1

[36] = target: Neu5Ac(a2-8)Neu5Ac(a2-3)[GalNAc(b1-4)]Gal(b1-4)Glc
Procedure, shortened: as §1

[37] = target: Neu5Ac(a2-8)Neu5Ac(a2-8)Neu5Ac(a2-8)Neu5Ac(a2-3)[GalNAc(b1-4)]Gal(b1-4)Glc
Procedure, shortened: as §1

[38] = target: Neu5Gc(a2-3)Gal(b1-3)[Fuc(a1-4)]GlcNAc
Procedure, shortened: as §1

Neu5Gc(a2-3)Gal(b1-4)Glc = target: Neu5Gc(a2-3)Gal(b1-4)Glc
Procedure, shortened: as §1

[39] = target: Neu5Gc(a2-3)Gal(b1-4)GlcNAc
Procedure, shortened: as §1

B1: CaSRK1 (Capsicum annuum) (protein)
chain: MALCKIFPFAFILLSCSCYLISGQRFDYPTANLSTTWINSVSAPHSIDYTDGSRIRAILLRGTFGPRYACGFYCNGNCESYLFAIFIVQTNSASQITSPAIGFPQVVWSANRNNPVKINSTLQLTAEGDLVLRDADGTLAWSTNTAGKSVAGLSLTDEGNLALFDSKNATVWQSFDHPTDALVPGQKLVPGMKLTASVSRTNWTAGGLFALSAIDNGLVAFVESNPPQKYFEASVGGSNTSGGSNYVKYLNGSLTLFTHSADTTELILISITPASSAQYMKLESNGHLKVYEWTSRGWREVDDLLTGFRGECNYPTVCGRYGICTMGQCSCPTSSSSRTYFRPIDVRRPSLGCSEVTKLTCQNTKKHSPLEVEDVDYFAFKAGISDTDLNTCKRACLEKCSCKAAFFRSGLNSSRTRGDCYLPTEIFSIMNNEKDRTRYDSVAFIKVQV
- glycan array binding signal (z-score) [1]: -0.523
- glycan array binding signal (z-score) [2]: 2.31
- glycan array binding signal (z-score) [3]: 2.37
- glycan array binding signal (z-score) [4]: -0.546
- glycan array binding signal (z-score) [5]: -0.056
- glycan array binding signal (z-score) [6]: 0.387
- glycan array binding signal (z-score) [7]: 0.606
- glycan array binding signal (z-score) [8]: 3.39
- glycan array binding signal (z-score) (Gal(a1-3)Gal(b1-3)GlcNAc): 3.11
- glycan array binding signal (z-score) (Gal(b1-3)GalNAc): -0.395
- glycan array binding signal (z-score) [9]: 0.178
- glycan array binding signal (z-score) (Gal(b1-3)GlcNAc(b1-2)Man): 5.29
- glycan array binding signal (z-score) [10]: -0.295
- glycan array binding signal (z-score) [11]: -0.368
- glycan array binding signal (z-score) (Gal(b1-4)Glc6S): -0.386
- glycan array binding signal (z-score) [12]: 3.63
- glycan array binding signal (z-score) [13]: 0.677
- glycan array binding signal (z-score) [14]: 2.85
- glycan array binding signal (z-score) [15]: 0.04
- glycan array binding signal (z-score) [16]: -0.07
- glycan array binding signal (z-score) (Gal3S6S(b1-4)GlcNAc6S): 2.4
- glycan array binding signal (z-score) (Gal6P(b1-4)GlcNAc): -0.342
- glycan array binding signal (z-score) (Gal6S(b1-4)Glc6S): 0.802
- glycan array binding signal (z-score) (GalNAc(b1-4)GlcNAc6S): 0.352
- glycan array binding signal (z-score) [17]: 0.933
- glycan array binding signal (z-score) [18]: -0.097
- glycan array binding signal (z-score) [19]: -0.143
- glycan array binding signal (z-score) [20]: -0.46
- glycan array binding signal (z-score) [21]: -0.477
- glycan array binding signal (z-score) [22]: -0.34
- glycan array binding signal (z-score) [23]: -0.258
- glycan array binding signal (z-score) [24]: -0.303
- glycan array binding signal (z-score) (Man(a1-6)Man): 1.5
- glycan array binding signal (z-score) [25]: -0.549
- glycan array binding signal (z-score) [26]: 0.467
- glycan array binding signal (z-score) (Neu5Ac(a2-3)Gal(b1-4)Glc): -0.089
- glycan array binding signal (z-score) [27]: 7.73
- glycan array binding signal (z-score) [28]: 0.06
- glycan array binding signal (z-score) [29]: 1.33
- glycan array binding signal (z-score) [30]: -0.414
- glycan array binding signal (z-score) [31]: -0.423
- glycan array binding signal (z-score) [32]: -0.589
- glycan array binding signal (z-score) [33]: -0.513
- glycan array binding signal (z-score) [34]: -0.402
- glycan array binding signal (z-score) [35]: 2.58
- glycan array binding signal (z-score) [36]: -0.56
- glycan array binding signal (z-score) [37]: -0.413
- glycan array binding signal (z-score) [38]: -0.319
- glycan array binding signal (z-score) (Neu5Gc(a2-3)Gal(b1-4)Glc): 3.18
- glycan array binding signal (z-score) [39]: -0.416
